Results as given in PubChem BioAssay AID717 (Columbia University Molecular Screening Center, 2007).
About 40 (0.04%) of roughly 91,000 compounds were called active. No stated cut-off is given here; in the data, active means activation above about 37%; inactive means the rest. A selection follows.

Molecular target: Bifunctional epoxide hydrolase 2 (Homo sapiens) (UniProt P34913)
Test: soluble epoxide hydrolase activators, primary screen, biochemical, human sEH (AID 717)
Conditions: purified human sEH enzymatic activity, activator screen; at 2 µM; stronger effect = higher value

Chain of Bifunctional epoxide hydrolase 2 (Homo sapiens) (P34913 whole entry, looked up): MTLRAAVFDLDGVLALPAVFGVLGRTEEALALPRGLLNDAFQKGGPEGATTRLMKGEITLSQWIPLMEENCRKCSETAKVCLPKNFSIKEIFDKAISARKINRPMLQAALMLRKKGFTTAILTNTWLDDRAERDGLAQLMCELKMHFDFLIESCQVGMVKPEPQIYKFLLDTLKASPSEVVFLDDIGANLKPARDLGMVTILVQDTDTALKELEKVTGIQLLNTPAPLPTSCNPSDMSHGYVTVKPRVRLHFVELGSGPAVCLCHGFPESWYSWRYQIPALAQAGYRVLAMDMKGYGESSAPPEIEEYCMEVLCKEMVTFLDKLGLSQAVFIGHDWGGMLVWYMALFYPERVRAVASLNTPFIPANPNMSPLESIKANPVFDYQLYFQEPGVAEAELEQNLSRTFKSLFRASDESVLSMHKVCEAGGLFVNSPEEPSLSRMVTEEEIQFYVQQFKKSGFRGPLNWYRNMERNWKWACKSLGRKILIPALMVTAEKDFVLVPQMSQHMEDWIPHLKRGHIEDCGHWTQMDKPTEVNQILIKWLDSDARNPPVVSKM

activation, inactive:
O=C(CCC(=O)OCc1cccc(C(=O)Oc2ccccc2)c1)Nc1cccc2ccccc12 -9.6%, O=C(CSCc1c(Cl)cccc1Cl)NN1C(=O)c2ccccc2C1=O -21.2%, Cc1ccc(N2C(=O)C(Cc3ccccc3)NC2=S)cc1 (stereo not drawn) -3.9%, COc1ccc(NC(=O)CSc2nc(N)c(-c3ccccc3)c(=O)[nH]2)cc1 -3.7%, Cc1nn(C)c(Oc2ccccc2)c1[N+](=O)[O-] -3%, O=C(CSc1ccc(/C=N/NC(=O)c2cccc(F)c2)o1)Nc1ccccc1 -79%, CCOc1c2ccc(C(=O)NCc3ccc(OC(F)(F)F)cc3)cc2nn1C -0.5%, CC1=NN(C(=O)c2ccccc2Br)C(O)(c2cccnc2)C1 (stereo not drawn) -13.7%, Cc1nn(-c2ccccn2)c2c1C(c1ccncc1)C1=C(CC(C)(C)CC1=O)N2 (stereo not drawn) 3.8%, Cc1ccc(Oc2ccc3c(c2)C(=O)N(c2cccc4cccnc24)C3=O)cc1 -10.3%, Cc1cc(C)c2c(-n3cccc3)c(C(=O)NNS(=O)(=O)c3ccc(F)cc3)sc2n1 11.1%, Cc1nn(C)cc1C(=O)NNC(=S)Nc1ccc(Cl)cc1 -12.9%, O=C(NC1=NCCS1)[C@H](Cc1ccccc1)N1C(=O)c2ccccc2C1=O -7.6%, CCCCNC(=O)CCn1c(=S)[nH]c2cc3c(cc2c1=O)OCO3 -13.6%, O=C(c1cccc(F)c1)N1CCN(c2ccc([N+](=O)[O-])c(N3CCCCC3)c2)CC1 -8.2%, COc1ccc(N(CC(=O)N/N=C/c2cccc3c2OCCO3)S(=O)(=O)c2ccc(NC(C)=O)cc2)cc1 5.2%, COc1ccccc1-c1n[nH]c2c1[C@H](C)CC[C@H]2C(C)C 15.1%, COc1cccc2c1OCC(C(=O)NCc1ccc(Cl)cc1Cl)=C2 -78.6%, COc1ccc([N+](=O)[O-])cc1NC(=O)CCc1ccccc1 -7.7%, CCn1c2ccccc2c2cc(NC(=O)C/C(C)=N/NC(=O)c3ccccc3N)ccc21 -2.8%, COc1ccccc1CSc1nc2ccccc2[nH]1 2.2%, O=C(CNC(=O)c1ccccc1)NCC(=O)OCc1ccc(Cl)cc1 5.3%, c1ccc(-n2nnnc2NC2CCCCCC2)cc1 12.5%, COc1ccc(C(=O)NC(=S)Nc2ccccc2N2CCN(S(C)(=O)=O)CC2)cc1OC -12%, Cc1nnc(NC(=O)CSc2nc(C3CCCCC3)nc3ccccc23)s1 1.6%, Cc1c(C(=O)OC(C)C)sc(NC(=O)c2cccnc2)c1C#N -4.7%, Cc1ccc(NC(=S)Nc2ncccc2C)c(C)c1 -5.2%, CCOC(=O)C1CN(S(=O)(=O)c2ccc(F)cc2)C1 6.7%, CCCC(=O)NC(Nc1ccccc1OC)C(Cl)(Cl)Cl (stereo not drawn) -3.9%, CC(C)C(=O)OCC(=O)Nc1ccc2c(c1)CCC2 -1.7%, Cc1ccc(S(=O)(=O)N(CC(=O)N/N=C/c2ccc(F)cc2)c2cccc3cccnc23)cc1 6.1%, N#Cc1c(C(F)(F)F)cc(-c2ccccc2)nc1SCC(=O)N1CCOCC1 0.7%, N#C/C(=C1/CCCN1)c1ccccn1 -2.3%, Cc1cc(C)cc(OCC(=O)NNC(=O)c2cc3ccccc3oc2=O)c1 2%, CCC(=O)NC(NCC1CCCO1)C(Cl)(Cl)Cl (stereo not drawn) 2.5%, O=C(CCc1ccc(S(=O)(=O)N2CCOCC2)cc1)Nc1ccc2ccccc2c1 -20.5%, O=C(CCCOc1ccccc1)NCc1ccco1 -2.8%, COc1ccc(C(=O)N2CCc3cc(OC)c(OC)cc3C2c2cccc([N+](=O)[O-])c2)cc1 (stereo not drawn) 2.1%, Cc1cc(-c2cccs2)nc(-n2cccc2)n1 -0.3%, CCN(CC)CCNc1ccc(Cl)cc1[N+](=O)[O-] -8.3%, Cc1ccccc1NC(=O)C(C)c1ccc(-c2ccccc2)c(F)c1 (stereo not drawn) -9.7%, CCOc1ccc(Nc2nc(Cc3nnc(SCC(=O)NC4CCCC4)n3C)cs2)cc1 -12.4%, C=CCn1c(Cn2nnc3ccccc32)nnc1SCC(=O)N/N=C/c1cc(Br)cc(OC)c1O -14.1%, CC12c3ccccc3C(c3ccccc31)C1C(=O)N(Cc3cccnc3)C(=O)C12 (stereo not drawn) -9.7%, CNS(=O)(=O)c1cnccc1N1CCN(c2cccc(C)c2)CC1 -13.7%, COc1ccc(Cl)cc1NC(=O)CN(C)C(=O)CNC(=O)C12CC3CC(CC(C3)C1)C2 -13.2%, Cc1ccccc1C(=O)N1CCC(C(=O)Nc2ccc(S(=O)(=O)N(C)C(C)C)cc2)CC1 -83.3%, Nc1c(-c2ccc(F)cc2)cnc2ncnn12 -1.1%, COC(=O)c1ccc(C(=O)OC)c(NC(=S)N2CCCCC2)c1 1.5%, O=C(CSc1nc2ccccc2o1)N1c2ccccc2Sc2ccc(Cl)cc21 6.7%, Cc1ccccc1OCc1nnc(SCC(=O)N2c3ccccc3Sc3ccc(Cl)cc32)o1 1%, COc1ccc(CCNC(=O)COC(=O)c2ccc[nH]c2=O)cc1 3.2%, CC1CC(C)CN(C/C=C/c2ccccc2[N+](=O)[O-])C1 (stereo not drawn) -2.6%, O=C(CSCc1ccc([N+](=O)[O-])cc1)NCCSCc1ccccc1 -17.4%, O=C1c2ccccc2C(=O)c2c1cccc2N1CCN(Cc2ccccc2)CC1 33.6%, O=S(=O)(c1ccc(F)cc1)n1ccc(-c2cnc(-c3ccccc3)s2)n1 8.1%, O=c1[nH]n(-c2cccc(Cl)c2)c2ncccc12 0.8%, CC(=O)Nc1ccccc1C(=O)C(=O)Nc1ccc(F)cc1 21.4%, Cc1noc(C)c1C(=O)N(CC(=O)NC1CCCC1)Cc1ccccc1F 5.6%, COc1cccc(NC(=O)C2c3cc(OC)c(OC)cc3C(=O)N(C)C2c2cccnc2)c1 (stereo not drawn) 4.9%, Cc1cccc(-n2cnc(C(=O)Nc3cccnc3)c2)n1 7.2%, CC(C)C(NS(=O)(=O)c1cccs1)C(=O)Nc1nc(C(C)(C)C)cs1 (stereo not drawn) -6%, c1ccc2c(C[n+]3csc4ccccc43)cccc2c1 12.2%, c1ccc(-c2ccnc3nc(-n4cccc4)nn23)cc1 3.1%, COc1cccc(/C=N/NC(=O)C(=O)N2CCCC2)c1 7.2%, CC(C)CC(=O)N1CCC(O)(CS(=O)(=O)Cc2ccccc2)CC1 0.4%, NC(=O)COc1ccc(/C=N/NC(=O)C2CCCN2S(=O)(=O)c2ccc(Cl)cc2)cc1 (stereo not drawn) -1.2%, O=C(O)COc1ccc(-c2nccc(-c3cccs3)n2)cc1 -9.3%, O=C(CSc1ncnc2c1cnn2CCc1ccccc1)Nc1ccc(F)cc1 -20.6%, CN(C)/C=C(\C#N)C(=O)c1cccnc1Oc1ccc(F)cc1F -10.7%, Cc1ccc2c(c1)-c1c(ssc1=S)C(C)(C)N2C(=O)CN1C(=O)c2ccccc2C1=O 25.4%, Cn1nc([N+](=O)[O-])nc1Sc1ccc(C(C)(C)C)cc1 -5.2%, Cc1sc(NC(=S)NC(=O)c2cccs2)nc1-c1ccc(CC(C)C)cc1 17.5%, Cc1ccc(C)c(NC(=O)C2Cc3ccccc3CN2C(=O)OCc2ccccc2)c1 (stereo not drawn) 7.9%, COC(=O)c1c(-c2cccs2)csc1NC(=O)CSc1ncnc2sc(C)c(C)c12 -7%, Cc1cc([N+](=O)[O-])ccc1NCc1cccc([N+](=O)[O-])c1 2.8%, O=S(=O)(/N=C(/Nc1ccccn1)c1ccccc1)c1ccc(Cl)cc1 -19.7%, N/C(=N\OC(=O)c1cc(-c2ccccc2)nc2ccccc12)c1ccncc1 3%, Cc1cc2cc3c(N)[nH]nc3nc2cc1C -5.4%, O=C(/C=C/c1cccs1)c1cc(Cl)ccc1OC(=O)N1CCOCC1 7.4%, O=C(O)c1ccccc1NC(=S)NC(NC(=O)c1ccccc1[N+](=O)[O-])C(Cl)(Cl)Cl (stereo not drawn) -9.3%, Cc1c(Br)c([N+](=O)[O-])nn1C(C)C(=O)Nc1nccs1 (stereo not drawn) 6.6%, CN(C)/C=C/C(=O)c1ccccc1F -11.3%, COC(=O)CN(C(=S)Nc1ccc(Cl)cc1)C1CC(=O)N(c2ccc(OC)cc2)C1=O (stereo not drawn) -11.8%, Cc1ccc(-c2nnc(C)c(N3CC(C)OC(C)C3)n2)cc1 (stereo not drawn) -0.3%, COc1ccc(-c2c(C(C)=O)c(C)nc3sc4c(=O)n(-c5ccc(C)cc5)nnc4c23)cc1 -1.9%, O=C(ON=C1CCN(S(=O)(=O)c2ccccc2)CC1)c1ccc(Cl)cc1 0.1%, N#C/C(=C(/O)Cc1cccc2ccccc12)c1nc2ccccc2s1 13.6%, NS(=O)(=O)c1ccc(Nc2nc(-c3ccccc3)cs2)cc1 -4.9%, CS(=O)(=O)N(CC(=O)Nc1ccc(F)cc1F)c1cccc([N+](=O)[O-])c1 -2.8%, O=C(Nc1cc(C(F)(F)F)ccc1Cl)c1cc2nc3c(c(C(F)(F)F)n2n1)CCCC3 -7.1%, COc1ccc(/C=C2\CCCC3C2=NN(C(=O)c2scnc2C)C3c2ccc(OC)cc2)cc1 (stereo not drawn) 12.7%, O=C(c1ccccc1)C(Cn1cncn1)C(Sc1ccccc1)c1ccccc1 (stereo not drawn) 3.9%
